{
  "source": "PubChem BioAssay (NCI)",
  "note": "Several values for one entry are separate records, joined by “and”; a condition that tells them apart may be missing. Equal values may be shown once. The panel holds about 83,000 compounds, 20% with a hit somewhere; the sample as a whole holds those more often.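 Treatment: one concentration, 48 hours, 96-well format. Scoring: percent growth, with anything below 10 considered active.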 A number with no mark means an inactive call. Activity calls are given as the source filed them.",
  "data": [
    {"test_system": "NCI-H522 lung", "assay": "NCI-60 one-dose screen, 48 h (100 = growth as untreated, 0 = no growth, -100 = all killed)", "settings": "10 µM unless noted", "values": [
      {"smiles": "ON=C1CCCCCCCC1", "growth": "94.1% and 92.8%"},
      {"smiles": "CCOC(=O)N(O)c1ccc(/C=C/c2ccccc2)cc1", "growth": "67.5% and 48.4%"},
      {"smiles": "O=S(=O)(O)c1ccc(N=Nc2ccc(N=Nc3cccc4ccccc34)c(S(=O)(=O)O)c2)cc1", "growth": "103%"},
      {"smiles": "COc1ccc(-c2nn3c(-c4cc(F)c(Cl)cc4Cl)nnc3s2)cc1", "growth": "23.1%"},
      {"smiles": "CCc1c2c(nc3ccc(OCc4ccc(B5OC(C)(C)C(C)(C)O5)cc4)cc13)-c1cc3c(c(=O)n1C2)COC(=O)[C@]3(O)CC", "growth": "3.47% (active)"},
      {"smiles": "O=C(O)c1ccccc1Cc1ccc(F)c2ccccc12", "growth": "94.5% and 89.9%"},
      {"smiles": "CCCCC1COc2cccc3c2N1C=C/C3=C\\C(=O)N(C)c1cccc(Cl)c1", "note": "(stereo not drawn)", "growth": "90.1%"},
      {"smiles": "COc1ccc(/C=C2\\COc3ccc(O)c(O)c3C2=O)c(OC)c1OC", "growth": "-45.2% (active)"},
      {"smiles": "CC12OC(CC(O)C1O)n1c3ccccc3c3c4c(c5c6ccccc6n2c5c31)C(=O)N(CCN1CCOCC1)C4=O", "note": "(stereo not drawn)", "growth": "-16.3% (active)"},
      {"smiles": "COc1ccc(/C=N/C2=C(C#N)C(c3ccccc3)c3c(ccc4ccccc34)O2)cc1", "note": "(stereo not drawn)", "growth": "2.3% (active)"},
      {"smiles": "COc1ccc(-c2cc3cnc4ccccc4c3oc2=O)cc1", "growth": "97.4%"},
      {"smiles": "O=C(/C=C/c1ccc(F)cc1)Nc1ncc(Cc2ccc(F)cc2)s1", "growth": "19.1%"},
      {"smiles": "COc1cc(/C=C2\\CCC/C(=C\\c3cc(CN4CCCC4)c(O)c(OC)c3)C2=O)cc(CN2CCCC2)c1O", "growth": "46.1%"},
      {"smiles": "CN(C)CCCn1c2c(c3ccc(N4CCNCC4)cc3c1=O)C(=O)c1ccccc1-2", "growth": "5.51% (active)"},
      {"smiles": "C=CCOc1ccc(/C=C2\\SC(=S)N(CCc3ccc(O)cc3)C2=O)cc1", "growth": "11%"},
      {"smiles": "CCOC(=O)C1=C(C)N=C2SC=C(c3ccc(F)cc3)N2[C@H]1c1cn(-c2ccccc2)nc1-c1ccc(Cl)cc1", "growth": "83.4%"},
      {"smiles": "COc1ccc(/C=N/NC(=O)CN2CCN(c3cc4c(cc3F)c(=O)c(C(=O)O)cn4C3CC3)CC2)cc1O", "growth": "80.8%"},
      {"smiles": "COc1cccc(C2C(C#N)=C(N)Oc3cc(OCCCCCC[P+](c4ccccc4)(c4ccccc4)c4ccccc4)ccc32)c1", "note": "(stereo not drawn)", "growth": "-10.7% (active)"},
      {"smiles": "Cc1nn(-c2nc(-c3cc4ccccc4oc3=O)cs2)c(C)c1N=Nc1ccccc1", "growth": "97.8%"},
      {"smiles": "Cn1cc2c(=O)nc3c(-c4nc5ccccc5[nH]4)n[nH]n3c2n1", "growth": "-44.5% (active)"},
      {"smiles": "O=C1c2cccc3cccc(c23)C(=O)N1N1C(=O)c2cccc3c(N4CCNCC4)ccc(c23)C1=O", "growth": "93.8%"},
      {"smiles": "Cc1nc2sc(C(=O)Nc3cccc4ncccc34)c(N)c2cc1C(C)O", "note": "(stereo not drawn)", "growth": "34.7%"},
      {"smiles": "CCOC(=O)c1nc2c3ccccc3cnn2c1C(=O)c1ccc(OC)cc1", "growth": "95.2%"},
      {"smiles": "O=C1/C(=C/c2ccccc2[N+](=O)[O-])Cc2ccccc21", "growth": "-88.7% (active) and -87.5% (active)"},
      {"smiles": "COc1cc(/C=C2/C=C(c3ccc(C(C)(C)C)cc3)N(CCc3ccc(S(N)(=O)=O)cc3)C2=O)cc(OC)c1OC", "growth": "49.8%"},
      {"smiles": "COC(=O)N/N=C/c1c[n+]([O-])c2ccccc2[n+]1[O-]", "growth": "92.9%"},
      {"smiles": "Cc1nc(-n2[nH]c(=O)ccc2=O)sc1N=Nc1ccccc1", "growth": "103%"},
      {"smiles": "CC1(Cc2ccccc2)CC2=C(C(=O)O1)C(c1ccccc1)NC(=O)N2", "note": "(stereo not drawn)", "growth": "95.4%"},
      {"smiles": "Cc1ccc(/C=C/c2c(C(=O)/C=C/c3ccccc3)c(C)nc3ccccc23)cc1", "growth": "11.1%"},
      {"smiles": "CC1=C2[C@@H](CC1)[C@]1(C)O[C@@](C3CC3)(C[C@H]1OC(=O)CO)[C@H]2OC(=O)/C=C/c1ccccc1", "growth": "88.4%"},
      {"smiles": "COc1ccc(S(=O)(=O)Nc2cc(Sc3cccc4cccnc34)c(O)c3ccccc23)cc1", "growth": "-39% (active)"},
      {"smiles": "CCN(CC)CCCN1C(=O)c2c(c(C)c3c(oc4cc(OC)ccc43)c2C)C1=O", "growth": "104%"},
      {"smiles": "CN1Cn2c(ccc2C(F)(F)F)C(=O)CS1(=O)=O", "growth": "103%"},
      {"smiles": "O=c1cc(N/N=C/c2ccc(F)cc2)c2cc(Cl)ccc2[nH]1", "growth": "72.8%"},
      {"smiles": "Cc1cccc(-c2nnc(SCC(=O)Nc3ncc(Cc4ccccc4)s3)n2N2C(=O)CSC2=S)c1", "growth": "34.5%"},
      {"smiles": "COc1ccc(/C(C)=C(\\c2ccc(OCCN3CCCCCC3)cc2)c2ccc(OC(=O)C3CCCCC3)cc2)cc1", "growth": "-67.6% (active)"},
      {"smiles": "COc1ccc2c(c1)c(C(=O)c1nc(-c3cn(C)c4ccccc34)no1)cn2C", "growth": "69.6%"},
      {"smiles": "CCOC(=O)c1nnn(Cc2cc(=O)oc3c2ccc2ccccc23)c1C", "growth": "96.3%"}
    ]}
  ]
}
